# Experimental data from PubChem BioAssay.
# Values joined by “and” are separate entries in the source; they are usually repeats but may differ in a detail not shown here. Equal values may be shown once. Active and inactive are the calls of the source. Unless noted, no stated cut-off is given here; in the data, active means inhibition above about 80%; inactive means the rest.
# Assays:
# [1] = LFS_MB_P medulloblastoma growth inhibition, cell-based, chromothripsis tumors, cisplatin or BGB combos (AID 1671449); conditions: LFS_MB_P medulloblastoma cells;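 further: cells exposed for 96 hours; 0% = vehicle DMSO and 100% = killing by high DMSO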
# [2] = HDN33 neuroblastoma growth inhibition, cell-based, chromothripsis tumors, cisplatin or BGB combos (AID 1671450); conditions: HDN33 neuroblastoma cells, stronger effect = higher value;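 further: cells exposed to compound for four days; 0% = vehicle DMSO and 100% = cell killing by high DMSO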
# [3] = ICB984 medulloblastoma cell growth inhibition, synergistic combos for chromothripsis tumors, cisplatin or BGB combos (AID 1671451; call rule not given here;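 further: cells exposed for 96 hours before readout; 0% = vehicle DMSO and 100% = killing by high DMSO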); conditions: ICB984 medulloblastoma cells, drug combinations, stronger effect = higher value
# [4] = LFS_MB_1R medulloblastoma cell growth inhibition, synergistic combos for chromothripsis tumors, cisplatin or BGB combos (AID 1671452); conditions: LFS_MB_1R medulloblastoma cells, stronger effect = higher value;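 further: cells exposed for 96 hours before readout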
# [5] = HTB85 osteosarcoma cell growth inhibition, synergistic combos for chromothripsis tumors, BGB or cisplatin IC20 combos (AID 1671453); conditions: HTB85 osteosarcoma cells, drug combinations, stronger effect = higher value;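 further: cells exposed for 96 hours before readout; 0% = vehicle DMSO and 100% = high DMSO killing control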
# [6] = CRL2098 osteosarcoma cell growth inhibition, synergistic combos for chromothripsis tumors, BGB or cisplatin IC20 combos (AID 1671454); conditions: CRL2098 osteosarcoma cells, drug combinations, stronger effect = higher value;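 further: cells exposed for 96 h before readout; 0% = vehicle DMSO and 100% = killing by high DMSO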
# [7] = HD-MB03 medulloblastoma cell growth inhibition, synergistic combos for chromothripsis tumors, BGB or cisplatin IC20 combos (AID 1671455; in the data active means inhibition above about 83%;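 further: 0% = vehicle DMSO and 100% = high DMSO as cytotoxic control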); conditions: HD-MB03 medulloblastoma cells, stronger effect = higher value
# [8] = UWB1.289 ovarian carcinoma cell growth inhibition, synergistic combos for chromothripsis tumors, BGB or cisplatin combos (AID 1671456); conditions: UWB1.289 ovarian carcinoma cells, stronger effect = higher value;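 further: cells exposed to compound for four days; 0% = vehicle DMSO and 100% = killing by high DMSO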
# [9] = LFS_MB_2R medulloblastoma cell growth inhibition, synergistic combos for chromothripsis tumors, cisplatin combos (AID 1671457); conditions: LFS_MB_2R medulloblastoma cells, stronger effect = higher value;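 further: cells exposed to compound for four days before readout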
# [10] = MDA-MB-436 breast carcinoma cell growth inhibition, synergistic combos for chromothripsis tumors, BGB or cisplatin combos (AID 1671458; call rule not given here;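 further: cells exposed for 96 hours; 0% = vehicle DMSO and 100% = killing by high DMSO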); conditions: MDA-MB-436 breast carcinoma growth inhibition, drug combinations, stronger effect = higher value
# [11] = UWB1.289_BRCA1 ovarian cancer growth, cell-based, BGB or cisplatin combinations (AID 1671459); conditions: UWB1.289 BRCA1 ovarian carcinoma, drug combinations, stronger effect = higher value
# [12] = human astrocyte viability loss, single and combined drugs, cytotoxicity control for chromothriptic childhood tumor combination screen, cell-based, BGB or cisplatin IC20 combos (AID 1671460); conditions: Human astrocytes, drug combinations, stronger effect = higher value;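 further: cells exposed to compounds for 96 hours before viability readout; 0% = vehicle and 100% = killing control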
# [13] = growth inhibition of BT084 medulloblastoma cells, cell-based, ICGC_MB145, cisplatin and BGB IC40 combos (AID 1671461); conditions: drug combinations, stronger effect = higher value;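 further: cells exposed to drugs for 96 hours; 0% = vehicle DMSO and 100% = high DMSO full killing control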
# [14] = growth inhibition of RCMB18 medulloblastoma cells, cell-based, cisplatin and BGB IC40 combos (AID 1671462); conditions: stronger effect = higher value;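 further: cells exposed to compound for four days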
# [15] = growth inhibition of CRL1545 osteosarcoma cells, cell-based, cisplatin and BGB IC20 combos (AID 1671464); conditions: stronger effect = higher value;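 further: cells exposed to compound for 96 hours before readout; 0% = vehicle DMSO and 100% = high DMSO killing control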
# [16] = measured here: combination with BGB IC40, at 0.05 µM
# [17] = measured here: with BGB IC20 combination, at 0.5 µM
# [18] = measured here: with cisplatin IC20 combination, at 0.5 µM
# [19] = measured here: combination with cisplatin, at 0.5 µM
# [20] = measured here: combination with cisplatin, at 5 µM
compound,measurement,setting,value
Nc1nc(NC2CC2)c2ncn(C3C=CC(CO)C3)c2n1 (stereo not drawn),inhibition,"[1]; at 0.5 µM, stronger effect = higher value",18.6% (inactive) and 9.78% (inactive)
same,inhibition,"[1]; measured here: combination with BGB IC20, at 0.005 µM",-10.2% and -25.3%
same,inhibition,"[1]; measured here: combination with BGB IC40, at 0.005 µM",-2.6% and -37.7%
same,inhibition,[1]; [16],-13.2% and -43.3%
same,inhibition,"[1]; measured here: combination with cisplatin, at 0.5 µM, stronger effect = higher value",0.791% and -12%
same,inhibition,"[1]; measured here: combination with cisplatin, at 5 µM, stronger effect = higher value",42.6% and 20.9%
same,inhibition,"[2]; BGB combo, at 5 µM",7.05% and 3.14%
same,inhibition,[2]; at 0.5 µM,-27.8% (inactive) and -12.2% (inactive)
same,inhibition,"[2]; cisplatin combo, at 5 µM",15.9% and 16.9%
same,inhibition,[2]; [17],-24.7% and -14%
same,inhibition,[2]; [18],-37.5% and -12%
same,inhibition,"[2]; single agent, at 5 µM",15.7% and 29.8%
same,inhibition,"[3]; BGB IC20 combo, at 0.005 µM",-32.2% and 1.07%
same,inhibition,"[3]; BGB IC40 combo, at 0.005 µM",-10% and -27%
same,inhibition,"[3]; BGB IC40 combo, at 0.05 µM",11.7% and 20.9%
same,inhibition,[3]; at 0.5 µM,-15.2% (inactive) and -19.6% (inactive)
same,inhibition,"[3]; cisplatin combo, at 0.05 µM",9.21% and 18%
same,inhibition,"[3]; cisplatin combo, at 0.5 µM",-8.32% and -16.8%
same,inhibition,"[3]; cisplatin combo, at 5 µM",-66.5% and -40.2%
same,inhibition,"[3]; measured here: 5 uM single agent, at 5 µM",-33.4% and -23.1%
same,inhibition,[4]; at 0.5 µM,-29.4% (inactive) and -14.1% (inactive)
same,inhibition,[4]; [16],-41.9% and -20.2%
same,inhibition,[4]; [19],-65.7% and -24.2%
same,inhibition,[4]; [20],10.3% and 37.7%
same,inhibition,[5]; at 0.5 µM,-22.4% (inactive) and -2.82% (inactive)
same,inhibition,"[5]; measured here: with BGB IC20, at 0.5 µM",-29.8% and -5.83%
same,inhibition,"[5]; measured here: with BGB IC20, at 5 µM",-10.5% and 18.8%
same,inhibition,"[5]; measured here: with cisplatin IC20, at 0.5 µM",-25.7% and -8.4%
same,inhibition,"[5]; measured here: with cisplatin IC20, at 5 µM",3.54% and 48.9%
same,inhibition,"[5]; single agent, at 5 µM",15.5% and 29.1%
same,inhibition,[6]; at 0.5 µM,-73.4% (inactive) and -21.7% (inactive)
same,inhibition,"[6]; measured here: combination with BGB at IC20, at 0.5 µM",-122% and -23.9%
same,inhibition,"[6]; measured here: combination with cisplatin at IC20, at 0.5 µM",-57% and -77.8%
same,inhibition,[7]; at 0.5 µM,-12.2% (inactive) and -6.69% (inactive)
same,inhibition,"[7]; measured here: combo with BGB at IC20, at 0.5 µM",-5.41% and -19.4%
same,inhibition,"[7]; measured here: combo with cisplatin at IC20, at 0.5 µM",-23.6% and 5.04%
same,inhibition,[8]; at 0.5 µM,-7.07% (inactive) and -1.31% (inactive)
same,inhibition,"[8]; measured here: inhibition with BGB combination, at 0.05 µM",-16.1% and -7.54%
same,inhibition,"[8]; measured here: inhibition with cisplatin combination, at 0.05 µM",-20.7% and -16.3%
same,inhibition,[9]; at 0.5 µM,-0.03% (inactive) and -16.7% (inactive)
same,inhibition,[9]; [19],2.24% and -15.7%
same,inhibition,[9]; [20],-15.7% and 24.3%
same,inhibition,[10]; at 0.5 µM,0.7% (inactive) and -5.22% (inactive)
same,inhibition,"[10]; measured here: BGB combination, at 0.5 µM",5.51% and -4.19%
same,inhibition,"[10]; measured here: BGB combination, at 5 µM",23.6% and 15.9%
same,inhibition,"[10]; measured here: cisplatin combination, at 0.5 µM",-6.39% and -11.5%
same,inhibition,"[10]; measured here: cisplatin combination, at 5 µM",25.3% and 12.2%
same,inhibition,"[11]; BGB combination, concentration series, at 5 µM",21.9% and 44.1%
same,inhibition,[11]; at 0.5 µM,-6.63% (inactive) and -4.62% (inactive)
same,inhibition,"[11]; cisplatin combination, concentration series, at 5 µM",36% and 67.6%
same,inhibition,[12]; at 0.5 µM,-19.5% (inactive) and 11.5% (inactive)
same,inhibition,"[12]; measured here: combo with BGB IC20, at 0.5 µM",-10.8% and 10%
same,inhibition,"[12]; measured here: combo with cisplatin IC20, at 0.5 µM",-38.1% and 8.23%
same,inhibition,[13]; at 0.5 µM,-4.33% (inactive) and -11.9% (inactive)
same,inhibition,"[13]; cisplatin combination, at 0.5 µM",6.28% and -30.6%
same,inhibition,"[13]; cisplatin combination, at 5 µM",27.2% and 36.5%
same,inhibition,"[13]; measured here: BGB IC40 combination 0.05 uM, at 0.05 µM",4.8% and -24.4%
same,inhibition,"[13]; single agent, at 5 µM",29.7% and 30.5%
same,inhibition,[14]; at 0.5 µM,-22.8% (inactive) and -12.3% (inactive)
same,inhibition,"[14]; cisplatin combo, at 5 µM",15.1% and 15.7%
same,inhibition,"[14]; measured here: BGB IC40 combination, at 0.05 µM",-23.6%
same,inhibition,[14]; [19],-50.2% and -0.496%
same,inhibition,"[14]; single agent, at 5 µM",16.3% and 21.5%
same,inhibition,[15]; at 0.5 µM,-22.4% (inactive) and -10.8% (inactive)
same,inhibition,[15]; [17],-35.1% and -4.57%
same,inhibition,[15]; [18],-18.6% and -15.8%
same,inhibition,"[15]; single agent, at 0.05 µM",-49.6% and -25.5%
same,inhibition,"[15]; single agent, at 5 µM",-7.83% and 23.5%
